Test results reported in PubChem BioAssay AID743269 (The Scripps Research Institute Molecular Screening Center, 2014).
In all, about 370,000 compounds went through this assay and about 2,400 (0.65%) were called active. The sample holds actives, similar compounds and a random draw of the others, so the mix is not that of the screen.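 The calls were made as follows: active = inhibition above the screen-wide mean plus 3 SD (cut at about 13% in these data); inactive = the rest.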

test system: HIV-1 integrase (with human LEDGF/p75); experiment: blockers of LEDGF/p75-dependent integrase strand transfer – biochemical, TR-FRET, high throughput, primary screen (AID 743269); settings: TR-FRET IN-LEDGF/p75 DNA integration, Eu/Cy5; at 3.7 µM; hits give high values;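 also: signal is the Cy5 over europium emission ratio at 671 and 618 nm; 0% = plate median of compound wells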

inhibition, active:
CCOC(=O)c1c(C)[nH]c2c1-c1ccccc1C(=O)C2=O 35%, C=C1c2c(Cl)ccc(O)c2C(O)=C2C(=O)[C@]3(O)C(O)=C(C(N)=O)C(=O)[C@@H](N(C)C)[C@@H]3[C@@H](O)C12 (stereo partly drawn) 68%, Cc1cc(SCC(=O)NCCN2C(=O)CSC2=O)nc2ccccc12 24.8%, O=C(CN(C(=O)c1csnn1)c1cccc(Cl)c1)NC1CCCC1 27.8%, Cc1ccc(N=C2NC(=O)/C(=C/C=C/c3ccco3)S2)cc1C 16.8%, C[C@H]([C@@H](O)[C@@H](O)[C@@H](C)C(C)(C)C)[C@H]1CC[C@H]2C3CC[C@H]4C[C@H](OS(=O)(=O)O)[C@@H](OS(=O)(=O)O)C[C@]4(C)[C@H]3CC[C@]12C (stereo partly drawn) 22.1%, CN(C)c1ccc(N/C=C/C(=O)C(F)(F)F)cc1 51%, CCOC(=O)c1ccc(Nc2cc3ccccc3c(=O)[nH]2)cc1 15.5%, CC1(C(=O)NS(=O)(=O)c2ccccc2)CCN1C(=O)Cc1ccc(-c2ccccc2)cc1 (stereo not drawn) 19.2%, CC(C)(C)C1C/C(=C/c2ccco2)C(=O)/C(=C/c2ccco2)C1 (stereo not drawn) 79.5%, CCN(CC)CCCC(C)n1c2nc(=O)[nH]c(=O)c-2nc2cc(Cl)ccc21 (stereo not drawn) 19.5%, COCCn1nnnc1C(c1cc2ccc(OC)cc2[nH]c1=O)N1CCc2ccccc2C1 (stereo not drawn) 23.1%, O=c1ccc2c(-c3ccccc3S(=O)(=O)O)c3ccc(O)c(O)c3oc-2c1O 84%, Cc1ccc(Cc2cnc(N)s2)o1 31.2%, Clc1ccc(C2=CSC3=Nc4cccc5cccc(c45)N23)cc1 37.2%

inhibition, inactive:
Cc1cc(NS(=O)(=O)c2ccc(NC(=O)CSc3nnc(-c4ccc(C(C)(C)C)cc4)n3Cc3ccco3)cc2)nc(C)n1 2.06%, O=C(N1CCOCC1)N1CC[C@H]2[C@H](CCCN2Cc2ccc(F)cc2)C1 3%, Cc1ccc(S(=O)(=O)N(C)C)cc1NC(=O)COC(=O)C1COc2ccccc2O1 (stereo not drawn) 1.74%, O=C(NC1CCCC1)C1CSCCS(=O)(=O)N1Cc1ccccc1 (stereo not drawn) 0.83%, C[C@H]1CCC/C=C/C(=O)c2c(O)cc(O)cc2CC(=O)O1 -2.09%, O=C(COC(=O)c1cc(S(=O)(=O)N2CCOCC2)ccc1F)NC1CC1 1.33%, O=C(CSc1nnc(COc2ccccc2)n1Cc1ccco1)c1ccc2ccccc2c1 1.68%, COC(=O)[C@]1(C#N)CC(=O)N(CC2CCCCC2)[C@@H]1c1ccccc1 8.17%, CCOC(=O)C1CCN(C(=O)C(C)(C)NC(=O)Nc2ccccc2Cl)CC1 -0.46%, COC(=O)[C@H](C(C)C)N(CCc1cn(Cc2ccccc2)nn1)S(=O)(=O)c1ccc(F)cc1Br -1.7%, O=C(Nc1nnc(-c2ccccc2)o1)c1cccc(S(=O)(=O)N2CCOCC2)c1 4.42%, C=CCN(Cc1ccc2c(c1)OCO2)C(C#CC1CC1)C(C)(C)C (stereo not drawn) 0.61%, CCOC(=O)c1cccc(NC(=O)CN(C)S(=O)(=O)c2ccc(-c3cocn3)s2)c1 2.14%, CC(C)C(C#CC1CC1)N(Cc1ccc2c(c1)OCO2)C(N)=NC(=O)/C=C/c1cccc(C(F)(F)F)c1 (stereo not drawn) -0.12%, CC(C)CNS(=O)(=O)CC1NCCc2ccccc21 (stereo not drawn) -2.87%, COc1ccc(S[C@]2(C(=O)N(C)C)CC(=O)N(c3ccc(OC)cc3)[C@@H]2c2ccc(OC)cc2)cc1 2.73%, O=C(Nc1cc(F)cc(F)c1)OC1CCC12CCC(c1ccccc1)CC2 (stereo not drawn) -2.65%, C=C(C)C#CC(Cc1ccccc1)NCC1CC1 (stereo not drawn) -6.26%, CC1CCN(C(=O)COC(=O)CCC(=O)c2cccs2)CC1 0.03%, O=C(Nc1cc2c3c(c1)C1CCCC1CN3CC1CCCC21)c1ccc([N+](=O)[O-])cc1 (stereo not drawn) 0.76%, COC(=O)[C@]12C[C@H](CC(=O)NCc3ccccc3)C(=O)N(CCc3ccc(OC)c(OC)c3)C1=C[C@H](C(C)(C)C)O[C@@H]2C -2.49%, Cc1ccc(/C=N/NC(=O)c2sccc2OCc2ccc(F)cc2)cc1 -2.37%, Cc1nc2ccccc2n1C(=O)N1CCOCC1 -1.41%, CCCn1c(C)cc(-c2csc(NC(=O)CCc3nc4ccccc4c(=O)[nH]3)n2)c1C 5.25%, O=C(Nc1ccc(Br)cc1)OCCN1C(=O)CCC12CCC(c1ccccc1)CC2 (stereo not drawn) -0.45%, C=CCN1C(=O)[C@H](CC(=O)NCCCN2CCCC2=O)[C@@]2(C(=O)OCC)CCCC=C12 -3.27%, CCOc1ccc(NC(=S)NC(=O)/C=C/c2ccc(OC)cc2)c([N+](=O)[O-])c1 5.44%, CCOC(=O)CN1C(=O)C(O)(CC(=O)c2ccccn2)c2ccccc21 (stereo not drawn) 3.17%, CCOC(=O)C1(Cc2ccccc2)CCN(Cc2cn(C(C)=O)c3ccccc23)CC1 -1.3%, O=C(NCC1COc2ccccc2O1)c1ccc(NC(=O)c2cc(F)ccc2F)cc1 (stereo not drawn) -2.1%, CC(C)(C)OC(=O)NCCc1ccccc1/C=C/S(=O)(=O)NCc1ccc(F)cc1 -1.63%, COc1ccc(-n2c(SCC(=O)Nc3ccc4cn[nH]c4c3)nnc2-c2cccnc2)cc1 -0.62%, O=C(CC(Cc1ccccc1)C(=O)O)NCCc1ccc2c(c1)OCO2 (stereo not drawn) -1.84%, CC(C)CNc1cccc2c1S(=O)(=O)N(Cc1cn(Cc3ccc(Cl)cc3)nn1)Cc1ccccc1O2 4.9%, COC(=O)[C@]12C[C@H](CC(=O)NCCCN3CCCC3=O)C(=O)N(CCc3ccc(OC)c(OC)c3)C1=C[C@H](COCc1ccccc1)O[C@@H]2C -3.08%, COc1ccc(-c2c(C(C)=O)c(C)nc3sc4c(=O)n(-c5ccc(C)cc5)nnc4c23)cc1 -0.97%, O=S1(=O)c2c(cccc2N2CCSCC2)Oc2ccccc2CN1Cc1cn(Cc2ccc(F)cc2)nn1 -4.35%, CNC(=O)COc1ccc(S(=O)(=O)Nc2ccccc2)cc1 -0.9%, CCOC(=O)c1ccc(NC(=O)c2c(NCc3ccccc3)[nH]c(=O)[nH]c2=O)cc1 2.44%, O=C(NCc1cccs1)C1CCN(S(=O)(=O)c2ccccc2[N+](=O)[O-])CC1 3.07%, CCOC(=O)C1=C(C)NC2=C(C(=O)CC(C)(C)C2)C1c1ccc2c(c1)OCO2 (stereo not drawn) -1.19%, Cc1ccc(-n2c(SCC(=O)Nc3cccc4ccccc34)nnc2-c2ccccn2)cc1 -0.35%, C=C1C(C(C)C)N(C)C2=NC(c3ccccc3)CC(=O)N12 (stereo not drawn) 1.74%, CCC(CO)Nc1cccc2c1S(=O)(=O)N(Cc1cn(Cc3ccccc3C(F)(F)F)nn1)Cc1ccccc1O2 (stereo not drawn) -2.25%, Cc1sc2nc(SCC(N)=O)n(C)c(=O)c2c1C 1.58%, O=C(Nc1cccc(Cl)c1)OC1CC2CC1[C@H]1CCCCN1[C@H]2Cc1ccccc1 (stereo partly drawn) -1.12%, Cc1ccc(C(=O)C2CCN(CC(=O)NCCC(C)C)CC2)cc1 0.16%, O=C(Nc1ccccc1F)c1ccccc1-c1ccccc1 -1.52%, COc1cccc(C2CC(c3cccs3)=NN2C(=O)CSC2=NCCS2)c1OC (stereo not drawn) -1.38%, C=CCN1C(=O)[C@@H](CC(=O)N2CCN(C(=O)OCC)CC2)[C@]2(C(=O)OCC)CCCCC/C=C/12 -0.68%, Cc1c(C#N)c(NC(=O)c2ccccc2)n(Cc2ccccc2)c1C 0.96%, C[C@H]1[C@H](NC(=O)c2cccc(N(C)C)c2)CC[C@@]23CCCN2C(=O)CCC[C@@H]13 -2.54%, Cc1ccc(-n2c(SCC(=O)Nc3ccc(S(=O)(=O)Nc4nccs4)cc3)nnc2-c2ccccn2)cc1 -3.23%, O=C(Nc1cccc2c1CCCC2)C1CCN(C(=O)NC2CCCCC2)CC1 -1.21%, COc1ccc(S(=O)(=O)N2CCOCC2)cc1C(=O)NC1CCCCC1 1.4%, Cc1cccc2cc3c(N)c(C(=O)N4CCCc5ccccc54)sc3nc12 1.54%, CSc1ccc(C=Nn2c(-c3ccc(F)cc3)n[nH]c2=S)cc1 1.18%, COCCNC(=S)c1ccc(OC)cc1 -1.56%, CCOC(=O)[C@]12CCCC3=C1N(CCC3)C(=O)[C@@H](CC(=O)N1CCSCC1)C2 4.16%, C[C@H](NC(=O)c1ccccc1Cl)C(=O)OCC(=O)N1CCN(c2ccccc2)CC1 1.43%, CC1C(=O)N(Cc2cn(CC3CCCCC3)nn2)CCS(=O)(=O)N1Cc1ccc(-c2cccc(N(C)C)c2)cc1 (stereo not drawn) 5.48%, Clc1ccc(-n2c(COc3ccccc3)nnc2SCc2nc3ccccc3[nH]2)cc1 -0.48%, CCc1cc2c(NC3CCCC3)ncnc2s1 -1.83%
